# Source: PubChem BioAssay (NCATS)
# Records with an inconclusive call do not appear. Values without a mark were called inactive. Active and inactive are the calls of the source. Calls follow the shape of the dose curve; as a rule, active = well fitted cell-killing curve with a large enough effect; inconclusive = small, poorly fitted or top-dose-only effect, or effect the other way; inactive = no such curve, though single readings can be large or run the other way.
# What was measured:
# [1] = Viability qHTS for spleen associated tyrosine kinase inhibitor (SYKi) naive MV4-11 cells (AID 1963823); also: nearly all actives have a fitted effect of over 40% in size
# Outline: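 Compounds were dispensed acoustically onto plates, MV4-11 cells (SYKi-naive) added at 500 per well, and plates incubated 72 hr at 37 C. CellTiter-Glo was added and luminescence measured after 10 min.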
# [2] = Viability qHTS for spleen associated tyrosine kinase inhibitor (SYKi) drug resistant MV4-11 cells (AID 1963824); also: nearly all actives have a fitted effect of over 35% in size
# Outline: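 CellTiter-Glo luminescence, read 10 min after reagent addition, reports viability after a 72 hr compound exposure. Cells are an MV4-11 line made resistant to SYK inhibition, seeded at 500 per well onto compound-containing plates.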
# Potency is read from the fitted curve at half-maximal effect.
Structure (SMILES),Potency [1],Potency [2],viability (% of control) [1],"viability, % of control [2]"
OC1(CN2CCC(COc3noc4cccc(O[C@@H]5CCOC5)c34)CC2)CCOCC1,inactive,inactive,–,–
Oc1ccc(Nc2nc(-c3ccc(Cl)cc3)cs2)cc1,5.8 µM (active),2.06 µM (active),–,–
CC1(C(=O)O)CC[C@]2(C(=O)OC3OC(CO)C(O)C(O)C3O)CC[C@]3(C)C(=CCC4[C@@]5(C)CC[C@H](OC6OCC(O)C(O)C6OC6OC(CO)C(O)C(O)C6O)C(C)(C)C5CC[C@]43C)C2C1 (stereo partly drawn),–,–,68.3% [at 9.25 µM],78.9% [at 9.25 µM]
C=C1C(=O)O[C@@H]2C[C@@]3(C)CCCC(=C)[C@]3(O)C[C@H]12,5.8 µM (active),2.59 µM (active),–,–
COC(=O)C1=COC(OC2OC(CO)C(O)C(O)C2O)C2C(COC(=O)/C=C/c3ccc(O)cc3)C(O)C(O)C12 (stereo not drawn),inactive,inactive,–,–
CC1=CC(=O)CC(C)(CO[C@@H]2O[C@H](CO)[C@@H](O)[C@H](O)[C@H]2O)C1(O)/C=C/C(C)=C/C(=O)O (stereo partly drawn),inactive,inactive,–,–
O=C1NC(=O)c2cc(Nc3ccc(F)cc3)c(Nc3ccc(F)cc3)cc21,2.91 µM (active),1.03 µM (active),–,–
CC(=O)OCC1=C[C@@H]2OC(=O)C3=CO[C@@H](O[C@@H]4O[C@H](CO)[C@@H](O)[C@H](O)[C@H]4O)[C@H]1[C@@H]32,inactive,inactive,–,–
CNC(=O)c1ccc2cc([C@@]3(O)CCn4cncc43)ccc2c1,inactive,inactive,–,–
CC(C)CCC[C@@H](C)[C@H]1CC[C@H]2[C@@H]3CC=C4C[C@@H](OC(=O)NCCN(C)C)CC[C@]4(C)[C@H]3CC[C@]12C,20.6 µM (active),16.4 µM (active),–,–
C[C@@H]1O[C@@H](O[C@H]2[C@@H]3C=CO[C@@H](O[C@@H]4O[C@H](CO)[C@@H](O)[C@H](O)[C@H]4O)[C@@H]3[C@@]3(CO)O[C@@H]23)[C@H](OC(=O)/C=C/c2ccc(O)c(O)c2)[C@H](O)[C@H]1O,inactive,inactive,–,–
CC(=O)O[C@H]1C[C@@H](O)C(C)(C)C2C[C@@H](OC(C)=O)[C@]3(C)C(CC[C@@]4(C)[C@H](c5ccoc5)OC(=O)[C@H]5O[C@]543)[C@]21C (stereo partly drawn),inactive,inactive,–,–
CC1(C)CCC2(C(=O)O)C(O)CC3(C)C(=CCC4C5(C)CCC(OC6OC(CO)C(O)C(O)C6OC6OC(CO)C(O)C(O)C6OC6OCC(O)(CO)C6O)C(C)(C)C5CCC43C)C2C1 (stereo not drawn),–,–,68.6% [at 9.25 µM],84.8% [at 9.25 µM]
COC1CC(=O)C23C(=O)NC(CC(C)C)C2C(C)C(C)=CC3/C=C(\C)CCC(O)C1O (stereo not drawn),1.42 µM (active),1.78 µM (active),–,–
Cc1ccc(-c2nn(C(C)(C)C)c3ncnc(N)c23)cc1,3.66 µM (active),8.2 µM (active),–,–
CC1=CC(=O)C2C(C)(C)CCC[C@]2(C)[C@H]1CO (stereo partly drawn),inactive,inactive,–,–
CCCCCc1ccc(/C=C/[C@H](O)[C@@H](CO)NC)cc1,11.6 µM (active),20.6 µM (active),–,–
OCC1OC(Oc2cc(O)c3c(c2)OC(c2ccc(O)cc2)C(O)C3)C(O)C1O (stereo not drawn),inactive,inactive,–,–
Oc1ccc2c(c1)OCC1(O)Cc3cc(O)c(O)cc3C21 (stereo not drawn),3.66 µM (active),3.66 µM (active),–,–
O=C(O)C(Cc1cc(I)c(O)c(I)c1)c1ccccc1 (stereo not drawn),inactive,inactive,–,–
CC(C)C(C#N)O[C@@H]1O[C@H](CO[C@@H]2OC[C@](O)(CO)[C@H]2O)[C@@H](O)[C@H](O)[C@H]1O (stereo partly drawn),inactive,inactive,–,–
Cc1cc(N2CCCCC2)nc2ccccc12,inactive,inactive,–,–
O=S(=O)(NCC1CC1)c1ccc(Nc2nccc(N3CCCc4cc(O)ccc43)n2)cc1,0.146 µM (active),0.206 µM (active),–,–
COc1cc(O[C@@H]2O[C@H](CO)[C@@H](O)[C@H](O)[C@H]2O)c(CCC(=O)OC[C@H]2O[C@@H](Oc3cc(OC)c(C4OC(=O)C(C)(O)C4O)cc3CCC(=O)O)[C@H](O)[C@@H](O)[C@@H]2O)cc1C1OC(=O)C(C)(O)C1O (stereo partly drawn),–,–,77% [at 9.25 µM],81.1% [at 9.25 µM]
O=C1NC(=O)C(c2cn3c4c(cccc24)CCC3)C1c1c[nH]c2ccccc12 (stereo not drawn),0.92 µM (active),0.92 µM (active),–,–
C=C1C(=O)O[C@@H]2C[C@@H](C)[C@]34C[C@]5(C(=O)O[C@H]6CC(C)=C([C@H](C)CCCO)[C@H](OC(=O)C(C)CC)[C@H]65)[C@@H](C(C)=C3C[C@@H]12)[C@H]4OC(C)=O (stereo partly drawn),3.06 µM (active),2.43 µM (active),–,–
CN1CCN(C2Cc3ccccc3Sc3ccc(Cl)cc32)CC1 (stereo not drawn),3.35 µM (active),3.35 µM (active),–,–
CC1(C)CC[C@]2(C(=O)O)CC[C@]3(C)C(=CCC4[C@@]5(C)C[C@H](O)[C@H](O[C@@H]6O[C@H](CO)[C@@H](O)[C@H](O)[C@H]6O)[C@@](C)(CO)C5[C@H](O)C[C@]43C)[C@@H]2C1 (stereo partly drawn),inactive,inactive,–,–
CO[C@H]1/C=C/O[C@@]2(C)Oc3c(C)c(O)c4c(O)c(c(/C=N\N5CCN(C6CCCC6)CC5)c(O)c4c3C2=O)NC(=O)/C(C)=C\C=C\[C@H](C)[C@H](O)[C@@H](C)[C@@H](O)[C@@H](C)[C@H](OC(C)=O)[C@@H]1C,18.6 µM (active),11.8 µM (active),–,–
